About 83,000 compounds went through this panel and 20% of them were active in at least one assay; those are over-represented in the sample as a whole.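 Cells were grown in 96-well plates and exposed to the test compound at a single concentration for 48 hours; results are reported as percent growth, with values below 10 considered active.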 Activity calls are given as the source filed them.
Experiments:
Experiment in all cases: NCI-60 one-dose screen, 48 h (100 = growth as untreated, 0 = no growth, -100 = all killed)
Conditions in all cases: 10 µM unless noted
DU-145 prostate = test system: DU-145 prostate
K-562 leukemia = test system: K-562 leukemia
MALME-3M melanoma = test system: MALME-3M melanoma
MDA-MB-231 breast = test system: MDA-MB-231 breast
RXF 393 renal = test system: RXF 393 renal
SF-268 CNS = test system: SF-268 CNS
SF-295 CNS = test system: SF-295 CNS
SF-539 CNS = test system: SF-539 CNS
UACC-257 melanoma = test system: UACC-257 melanoma
M14 melanoma = test system: M14 melanoma
HCT-15 colon = test system: HCT-15 colon
HT29 colon = test system: HT29 colon
SNB-75 CNS = test system: SNB-75 CNS
SNB-19 CNS = test system: SNB-19 CNS
U251 CNS = test system: U251 CNS
PC-3 prostate = test system: PC-3 prostate
SK-MEL-5 melanoma = test system: SK-MEL-5 melanoma
UACC-62 melanoma = test system: UACC-62 melanoma
LOX IMVI melanoma = test system: LOX IMVI melanoma
SK-MEL-28 melanoma = test system: SK-MEL-28 melanoma

Measured: growth

CCOC(=O)C1=C(N)Oc2cc(OC)ccc2C1c1ccc(F)c(F)c1 (stereo not given)
active: RXF 393 renal -9.59% | HT29 colon 2.96% | SNB-75 CNS 5.44%
inactive: DU-145 prostate 37.7% | K-562 leukemia 11.2% | MALME-3M melanoma 59.3% | MDA-MB-231 breast 47.4% | SF-268 CNS 51.3% | SF-295 CNS 17.7% | SF-539 CNS 17.8% | UACC-257 melanoma 53.4% | M14 melanoma 18% | HCT-15 colon 22.3% | SNB-19 CNS 28.1% | U251 CNS 28.2% | PC-3 prostate 26.8% | SK-MEL-5 melanoma 12.8% | UACC-62 melanoma 25.5% | LOX IMVI melanoma 43.8% | SK-MEL-28 melanoma 63.2%

COc1ccc(/C(=C/c2cc(OC)c(OC)c(OC)c2)[N+](=O)[O-])cc1
active: K-562 leukemia 3.58% | MALME-3M melanoma -10.8% | MDA-MB-231 breast 9.98% | RXF 393 renal -85.1% | SF-539 CNS -11.3% | M14 melanoma 2.06% | HCT-15 colon -41.3% | HT29 colon -14.2% | U251 CNS 5.34% | UACC-62 melanoma -7.25% | LOX IMVI melanoma -80.3% | SK-MEL-28 melanoma 1.77%
inactive: DU-145 prostate 16.3% | SF-268 CNS 17.6% | SF-295 CNS 103% | UACC-257 melanoma 31.8% | SNB-75 CNS 49.2% | SNB-19 CNS 55.2% | PC-3 prostate 35.1% | SK-MEL-5 melanoma 70.7%

COc1ccc2c(c1)C(=O)/C(=C/c1ccc(OCC(=O)c3ccc(Cl)cc3)cc1)O2
active: K-562 leukemia -42.3% | SNB-75 CNS -0.258%
inactive: DU-145 prostate 104% | MALME-3M melanoma 80% | MDA-MB-231 breast 68.8% | RXF 393 renal 74.5% | SF-268 CNS 108% | SF-295 CNS 73.7% | SF-539 CNS 96% | UACC-257 melanoma 75.1% | M14 melanoma 83.9% | HCT-15 colon 98.8% | HT29 colon 100% | SNB-19 CNS 101% | U251 CNS 80.9% | PC-3 prostate 50.9% | SK-MEL-5 melanoma 131% | UACC-62 melanoma 72.2% | LOX IMVI melanoma 40.1% | SK-MEL-28 melanoma 104%

COc1cc(-c2nc3ccccc3s2)ccc1OCc1nc2n(n1)S(=O)(=O)c1ccccc1N2c1ccccc1
inactive: DU-145 prostate 110% | K-562 leukemia 81.7% | MALME-3M melanoma 66.7% | MDA-MB-231 breast 79.5% | RXF 393 renal 114% | SF-268 CNS 102% | SF-295 CNS 107% | SF-539 CNS 104% | UACC-257 melanoma 112% | M14 melanoma 120% | HCT-15 colon 99.2% | HT29 colon 104% | SNB-75 CNS 103% | SNB-19 CNS 105% | U251 CNS 98.1% | PC-3 prostate 96.7% | SK-MEL-5 melanoma 84.2% | UACC-62 melanoma 97.8% | LOX IMVI melanoma 93.2% | SK-MEL-28 melanoma 110%

Cc1ncc(CO)c(C(=O)O)c1O
inactive: DU-145 prostate 102% | K-562 leukemia 93% | MALME-3M melanoma 95.9% | MDA-MB-231 breast 103% | RXF 393 renal 106% | SF-268 CNS 94.4% | SF-295 CNS 100% | SF-539 CNS 96.6% | UACC-257 melanoma 107% | M14 melanoma 93.7% | HCT-15 colon 105% | HT29 colon 89.1% | SNB-75 CNS 93.4% | SNB-19 CNS 107% | U251 CNS 98.8% | PC-3 prostate 88.5% | SK-MEL-5 melanoma 103% | UACC-62 melanoma 97% | LOX IMVI melanoma 102% | SK-MEL-28 melanoma 102%

O=[N+]([O-])c1cccc2cc(S(=O)(=O)O)ccc12
inactive: DU-145 prostate 105% | K-562 leukemia 80.7% | MALME-3M melanoma 102% | MDA-MB-231 breast 105% | RXF 393 renal 122% | SF-268 CNS 104% | SF-295 CNS 104% | SF-539 CNS 99.4% | UACC-257 melanoma 91.9% | M14 melanoma 107% | HCT-15 colon 103% | HT29 colon 87.5% | SNB-75 CNS 118% | SNB-19 CNS 106% | U251 CNS 94.7% | PC-3 prostate 84% | SK-MEL-5 melanoma 103% | UACC-62 melanoma 100% | LOX IMVI melanoma 92.1% | SK-MEL-28 melanoma 111%

Cc1nccc2c3ccc(OCc4cn(-c5ccc(Br)cc5)nn4)cc3n(CCCc3ccccc3)c12
active: MALME-3M melanoma -61.1% | MDA-MB-231 breast -1.95% | RXF 393 renal -26.2% | SF-268 CNS -15.5% | SF-539 CNS -59.8% | UACC-257 melanoma -20% | M14 melanoma -81.7% | U251 CNS -61% | UACC-62 melanoma 6.16% | LOX IMVI melanoma -39.6% | SK-MEL-28 melanoma -67.6%
inactive: DU-145 prostate 48.6% | K-562 leukemia 14.9% | SF-295 CNS 98.2% | HCT-15 colon 60.5% | HT29 colon 10.5% | SNB-75 CNS 26.7% | SNB-19 CNS 56.1% | PC-3 prostate 14.1% | SK-MEL-5 melanoma 30.4%

COc1ccc(Cl)cc1NC(=O)c1cc2c(n1C)-c1nc(NC(=O)C(C)(C)C)sc1CC2
inactive: DU-145 prostate 98.6% | K-562 leukemia 92.2% | MALME-3M melanoma 106% | MDA-MB-231 breast 91.9% | RXF 393 renal 97.5% | SF-268 CNS 95.5% | SF-295 CNS 87.8% | SF-539 CNS 98.9% | UACC-257 melanoma 90.9% | M14 melanoma 88.2% | HCT-15 colon 89.4% | HT29 colon 79.2% | SNB-75 CNS 83.1% | SNB-19 CNS 106% | U251 CNS 88.4% | PC-3 prostate 71.7% | SK-MEL-5 melanoma 79.7% | UACC-62 melanoma 87.7% | LOX IMVI melanoma 93.9% | SK-MEL-28 melanoma 92.4%

CNC(=O)NN
inactive: DU-145 prostate 103% | K-562 leukemia 109% | MALME-3M melanoma 93.7% | MDA-MB-231 breast 108% | RXF 393 renal 108% | SF-268 CNS 111% | SF-295 CNS 99.6% | SF-539 CNS 97% | UACC-257 melanoma 100% | M14 melanoma 98.1% | HCT-15 colon 87.3% | HT29 colon 107% | SNB-75 CNS 88.3% | SNB-19 CNS 105% | U251 CNS 95.2% | PC-3 prostate 93.4% | SK-MEL-5 melanoma 103% | UACC-62 melanoma 104% | LOX IMVI melanoma 102% | SK-MEL-28 melanoma 112%

Cc1ccc(/C=C2/C(=O)Nc3cc(Cl)c(-c4csc(N)n4)cc32)cc1
active: K-562 leukemia 9.97%
inactive: DU-145 prostate 87.5% | MALME-3M melanoma 80.4% | MDA-MB-231 breast 46.8% | RXF 393 renal 76.4% | SF-268 CNS 71.8% | SF-295 CNS 70.8% | SF-539 CNS 81.6% | UACC-257 melanoma 94.7% | M14 melanoma 52.9% | HCT-15 colon 63.1% | HT29 colon 47.7% | SNB-75 CNS 52.4% | SNB-19 CNS 55.2% | U251 CNS 63.6% | PC-3 prostate 56.8% | SK-MEL-5 melanoma 40.8% | UACC-62 melanoma 50.7% | LOX IMVI melanoma 58.7% | SK-MEL-28 melanoma 82.7%

O=C(Nc1ccc(-n2ccc3c(NC(=O)c4ccccc4)nccc32)cc1)c1cccc(C(F)(F)F)c1
active: RXF 393 renal -8.11% | HT29 colon 2.7% | LOX IMVI melanoma 6.29%
inactive: DU-145 prostate 45.2% | K-562 leukemia 15.3% | MALME-3M melanoma 44.3% | MDA-MB-231 breast 51.4% | SF-268 CNS 26.9% | SF-295 CNS 11.3% | SF-539 CNS 16.8% | UACC-257 melanoma 44.4% | M14 melanoma 27.6% | HCT-15 colon 14.1% | SNB-75 CNS 43.9% | SNB-19 CNS 37.4% | U251 CNS 17.7% | PC-3 prostate 40.4% | SK-MEL-5 melanoma 16.5% | UACC-62 melanoma 35.4% | SK-MEL-28 melanoma 48.1%

CC(=O)N[C@@H](CNC(=O)c1cc(NC(=O)c2cc(NC(=O)c3cc(NC(=O)c4nccn4C)cn3C)cn2C)cn1C)CC(=O)Nc1cn(C)c(C(=O)Nc2cc(C(=O)Nc3cc(C(=O)Nc4cc(C(=O)NCCCN(C)CCCNC(=O)c5cccc(C(=O)O)c5)n(C)c4)n(C)c3)n(C)c2)n1
inactive: DU-145 prostate 53.3% | K-562 leukemia 105% | MALME-3M melanoma 122% | MDA-MB-231 breast 113% | RXF 393 renal 97.6% | SF-268 CNS 95.9% | SF-295 CNS 47.8% | SF-539 CNS 107% | UACC-257 melanoma 113% | M14 melanoma 89.9% | HCT-15 colon 103% | HT29 colon 67.6% | SNB-75 CNS 107% | SNB-19 CNS 86.3% | U251 CNS 64% | PC-3 prostate 88.6% | SK-MEL-5 melanoma 96.6% | UACC-62 melanoma 59.1% | LOX IMVI melanoma 80.7% | SK-MEL-28 melanoma 107%

Cc1nc(-c2ccc(Cl)cc2)ccc1NC(=O)Nc1cccc(C(F)(F)F)c1
inactive: DU-145 prostate 97.6% | K-562 leukemia 80.6% | MALME-3M melanoma 126% | MDA-MB-231 breast 115% | RXF 393 renal 104% | SF-268 CNS 98.4% | SF-295 CNS 98.4% | SF-539 CNS 94.1% | UACC-257 melanoma 98.9% | M14 melanoma 101% | HCT-15 colon 82.1% | HT29 colon 75.7% | SNB-75 CNS 92.8% | SNB-19 CNS 108% | U251 CNS 76.7% | PC-3 prostate 80.5% | SK-MEL-5 melanoma 95.3% | UACC-62 melanoma 95.6% | LOX IMVI melanoma 92.9% | SK-MEL-28 melanoma 110%

NC(=O)C1=C[C@H]2[C@H]3C=C[C@@]2(O)C(=O)O[C@@H]3O1
active: MALME-3M melanoma 4.54% | RXF 393 renal 8.42%
inactive: DU-145 prostate 45.9% | K-562 leukemia 61.8% | MDA-MB-231 breast 61.5% | SF-268 CNS 58.2% | SF-295 CNS 88.5% | SF-539 CNS 65.6% | UACC-257 melanoma 28.9% | M14 melanoma 32% | HCT-15 colon 44.8% | HT29 colon 47% | SNB-75 CNS 76.7% | SNB-19 CNS 82% | U251 CNS 63.1% | PC-3 prostate 59.1% | SK-MEL-5 melanoma 60.7% | UACC-62 melanoma 35.5% | LOX IMVI melanoma 22.9% | SK-MEL-28 melanoma 25.2%

CCCN1C(=O)CSC1=Nc1ccc2cc3ccc(N=C4SCC(=O)N4CCC)cc3nc2c1
inactive: DU-145 prostate 83.7% | K-562 leukemia 21.4% | MALME-3M melanoma 33.5% | MDA-MB-231 breast 18.5% | SF-268 CNS 62.9% | SF-295 CNS 23% | SF-539 CNS 46% | UACC-257 melanoma 43.9% | M14 melanoma 50.7% | HCT-15 colon 24.4% | SNB-75 CNS 29.6% | SNB-19 CNS 55.4% | U251 CNS 36.9% | PC-3 prostate 16.7% | UACC-62 melanoma 36.9% | LOX IMVI melanoma 11.4% | SK-MEL-28 melanoma 86.5%
active: RXF 393 renal -27.9% | HT29 colon 4.45% | SK-MEL-5 melanoma -17.7%

Source: PubChem BioAssay (NCI)
